Measurements as given in PubChem BioAssay (Tox21).
Inconclusive results are not listed. The source made the active and inactive calls. Unless noted, calls follow the shape of the dose curve; as a rule, active = well fitted curve in the direction sought with a large enough effect in the repeat runs; inconclusive = weak or mixed curves; inactive = no such curve, though single readings can be large; an effect the other way counts as inactive or inconclusive.

Assays:
[1] = A CellTox Green Cytotoxicity Assay to monitor cytotoxicity in HepG2 cells - 0 hour (AID 1224882); also: nearly all actives have a fitted effect of over 35% in size
Outline: (§1)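 HepG2, 600 cells/well premixed w/ CellTox Green; 5 h settle, 37 C/5% CO2; pintool cpd add (DMSO); 37 C, 40 h; fluorescence read at 0, 8, 16, 24, 32, 40 h.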

[2] = A CellTox Green Cytotoxicity Assay to monitor cytotoxicity in HEK293 cells - 8 hour (AID 1224884); also: nearly all actives have a fitted effect of over 35% in size
Outline: (§2)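 Read-out: fluorescence of a cell-impermeant cyanine dye staining DNA of dead cells, proportional to cytotoxicity. HEK293, 600 cells/well with reagent, compound (23 nL DMSO) added after 5 h; reads at 0, 8, 16, 24, 32, 40 h.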

[3] = qHTS RealTime-Glo MT Cell Viability Assay in HepG2 cells - 16 hour (AID 1224885); also: nearly all actives have a fitted effect of over 50% in size; also: potency is read from the fitted curve at half-maximal effect
Outline: (§3)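 Luminescence read-out: viable HepG2 cells reduce a prosubstrate to a NanoLuc substrate, giving a signal proportional to live cell number. Reads taken at 0, 8, 16, 24, 32 and 40 h of compound exposure at 37 C.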

[4] = qHTS RealTime-Glo MT Cell Viability Assay in HEK293 cells - 24 hour (AID 1224886); also: nearly all actives have a fitted effect of over 50% in size; also: potency is read from the fitted curve at half-maximal effect
Outline: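 Nonlytic real-time viability readout: viable cells convert prosubstrate to NanoLuc substrate, giving luminescence proportional to live cell number. HEK293, 600 cells/well, compound added after 5 h, continuous culture at 37 C.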

[5] = qHTS RealTime-Glo MT Cell Viability Assay in HEK293 cells - 8 hour (AID 1224887); also: nearly all actives have a fitted effect of over 50% in size; also: potency is read from the fitted curve at half-maximal effect
Outline: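 Luminescence readout at each listed time point; HEK293, 600 cells/well, RealTime-Glo MT reagent added with cells; compounds pinned (23 nL in DMSO) after 5 h at 37 C; continuous culture at 37 C.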

[6] = A CellTox Green Cytotoxicity Assay to monitor cytotoxicity in HEK293 cells - 16 hour (AID 1224888); also: nearly all actives have a fitted effect of over 35% in size
Outline: as §2

[7] = qHTS RealTime-Glo MT Cell Viability Assay in HepG2 cells - 0 hour (AID 1224889); also: nearly all actives have a fitted effect of over 50% in size
Outline: as §3

[8] = qHTS assay to identify small molecule antagonists of the estrogen receptor alpha (ER-alpha) signaling pathway using the BG1 cell line in the presence of 0.1 nM 17-beta-estradiol - cell viability counter screen (AID 1259241); also: nearly all actives have a fitted effect of over 40% in size; also: potency is read from the fitted curve at half-maximal effect
Outline: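 CellTiter-Fluor read (30 min, 37C) on ER-alpha/ERE-luc VM7Luc4E2 cells; 22 hr compound treatment; agonist 0.1 nM E2 final; same-well multiplex.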

[9] = qHTS assay to identify small molecule antagonists of the androgen receptor (AR) signaling pathway using the MDA cell line in the presence of 0.5 nM R1881 - cell viability counter screen (AID 1259242); also: nearly all actives have a fitted effect of over 45% in size; also: potency is read from the fitted curve at half-maximal effect
Outline: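 Live-cell protease fluorescence, CellTiter-Fluor, 30 min at 37C. Cells: MDA-kb2, 3,000/well, preincubated 5 hr. Compounds plus 0.5 nM R1881 final, 16 hr, 37C, 0% CO2.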

[10] = biological target: Estrogen receptor (Homo sapiens) (UniProt P03372); experiment: qHTS assay to identify small molecule antagonists of the estrogen receptor alpha (ER-alpha) signaling pathway using the BG1 cell line in the presence of 0.1 nM 17-beta-estradiol (AID 1259244); also: nearly all actives have a fitted effect of over 50% in size; also: potency is read from the fitted curve at half-maximal effect
Chain of Estrogen receptor (Homo sapiens) (P03372 whole entry, looked up): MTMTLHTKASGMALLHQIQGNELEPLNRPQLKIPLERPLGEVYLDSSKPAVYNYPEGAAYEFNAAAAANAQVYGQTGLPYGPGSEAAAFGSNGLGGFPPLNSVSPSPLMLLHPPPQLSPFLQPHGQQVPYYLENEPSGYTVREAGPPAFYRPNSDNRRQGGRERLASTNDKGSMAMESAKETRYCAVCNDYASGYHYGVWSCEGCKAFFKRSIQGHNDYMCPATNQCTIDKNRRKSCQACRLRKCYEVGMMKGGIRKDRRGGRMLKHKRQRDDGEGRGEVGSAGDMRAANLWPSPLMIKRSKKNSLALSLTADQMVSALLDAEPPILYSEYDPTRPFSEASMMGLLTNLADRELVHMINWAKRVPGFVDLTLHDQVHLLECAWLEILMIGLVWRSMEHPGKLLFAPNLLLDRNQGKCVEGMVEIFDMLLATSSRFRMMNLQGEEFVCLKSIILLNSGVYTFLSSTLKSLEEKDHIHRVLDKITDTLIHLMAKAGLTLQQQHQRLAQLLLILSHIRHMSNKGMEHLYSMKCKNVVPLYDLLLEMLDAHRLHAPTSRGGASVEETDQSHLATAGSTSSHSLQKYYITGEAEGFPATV
Outline: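 Luminescence after ONE-Glo (30 min, room temperature) measured ERE-luciferase activity in VM7Luc4E2 cells treated 22 h with compound and 0.1 nM final 17beta-estradiol as stimulator.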

[11] = qHTS assay to identify small molecule HDAC inhibitors (AID 1259364); also: potency is read from the fitted curve at half-maximal effect;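 also: wild-type HCT-116 cells with endogenous class I/II HDAC activity; nearly all actives have a fitted effect of over 45% in size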
Outline: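 HCT-116 (wild type), 1,500 cells/well, overnight; compound 2 hr 37C 5% CO2; HDAC-Glo I/II reagent 30 min RT; luminescence readout.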

[12] = qHTS assay to identify small molecule HDAC inhibitors - cell viability counter screen (AID 1259365)
Outline: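 To flag cytotoxic hits, 1,500 wild-type HCT-116 cells per well, plated the day before, receive test compounds for 2hr at 37 C before CellTiter-Glo reagent and a luminescence read.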

[13] = qHTS assay to identify small molecule agonists of the sonic hedgehog signaling (Shh) pathway - cell viability counter screen (AID 1259366); also: nearly all actives have a fitted effect of over 50% in size; also: potency is read from the fitted curve at half-maximal effect
Outline: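 Fluorescence from CellTiter-Fluor reports live cells in this counter screen. NIH/3T3-derived Gli1-Luc reporter cells receive test compounds for 24hr at 37C; reagent goes in at 23hr.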

[14] = qHTS assay to identify small molecule antagonists of the sonic hedgehog signaling (Shh) pathway - cell viability counter screen (AID 1259367); also: nearly all actives have a fitted effect of over 55% in size; also: potency is read from the fitted curve at half-maximal effect
Outline: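 Conditioned medium drove Shh signaling in 3T3 Gli1-Luc cells exposed to compounds at 37C and 5% CO2. Viability was determined from CellTiter-Fluor fluorescence, with reagent incubated 1 hr after 23 hr of treatment.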

[15] = qHTS assay to identify small molecule agonists of the sonic hedgehog signaling (Shh) pathway (AID 1259368; calls by dose curve;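 also: NIH/3T3-derived 3T3Gli1-Luc cells carrying a stable Gli1-driven firefly luciferase reporter; series mostly up to about 92 µM; nearly all actives have a fitted effect of over 15% in size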)
Outline: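 Read-out: firefly luciferase luminescence from a Gli1 response element reporter stably integrated in NIH/3T3-derived 3T3Gli1-Luc cells, measured 30 min at room temperature after reagent addition. Compound exposure lasted 24 hr at 37 C, 5% CO2.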

[16] = A CellTox Green Cytotoxicity Assay to monitor cytotoxicity in HepG2 cells - 8 hour (AID 1224890); also: nearly all actives have a fitted effect of over 45% in size
Outline: as §1

[17] = qHTS assay to identify small molecule phospholipidosis (PLD) inducers (AID 1259344; active = well fitted curve in the direction sought with a large enough effect; an effect the other way counts as inactive or inconclusive; also: potency is read from the fitted curve at half-maximal effect)
Outline: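 After 4 h attachment on collagen I, HepG2 cells were dosed with compound alongside LipidTOX Red, kept 24 h at 37 C, fixed, and imaged for lamellar phospholipid pits.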

[18] = biological target: Androgen receptor (Homo sapiens) (UniProt P10275); experiment: qHTS assay to identify small molecule antagonists of the androgen receptor (AR) signaling pathway using the MDA cell line in the presence of 0.5 nM R1881 (AID 1259243); also: nearly all actives have a fitted effect of over 50% in size; also: potency is read from the fitted curve at half-maximal effect
Chain of Androgen receptor (Homo sapiens) (P10275 whole entry, looked up): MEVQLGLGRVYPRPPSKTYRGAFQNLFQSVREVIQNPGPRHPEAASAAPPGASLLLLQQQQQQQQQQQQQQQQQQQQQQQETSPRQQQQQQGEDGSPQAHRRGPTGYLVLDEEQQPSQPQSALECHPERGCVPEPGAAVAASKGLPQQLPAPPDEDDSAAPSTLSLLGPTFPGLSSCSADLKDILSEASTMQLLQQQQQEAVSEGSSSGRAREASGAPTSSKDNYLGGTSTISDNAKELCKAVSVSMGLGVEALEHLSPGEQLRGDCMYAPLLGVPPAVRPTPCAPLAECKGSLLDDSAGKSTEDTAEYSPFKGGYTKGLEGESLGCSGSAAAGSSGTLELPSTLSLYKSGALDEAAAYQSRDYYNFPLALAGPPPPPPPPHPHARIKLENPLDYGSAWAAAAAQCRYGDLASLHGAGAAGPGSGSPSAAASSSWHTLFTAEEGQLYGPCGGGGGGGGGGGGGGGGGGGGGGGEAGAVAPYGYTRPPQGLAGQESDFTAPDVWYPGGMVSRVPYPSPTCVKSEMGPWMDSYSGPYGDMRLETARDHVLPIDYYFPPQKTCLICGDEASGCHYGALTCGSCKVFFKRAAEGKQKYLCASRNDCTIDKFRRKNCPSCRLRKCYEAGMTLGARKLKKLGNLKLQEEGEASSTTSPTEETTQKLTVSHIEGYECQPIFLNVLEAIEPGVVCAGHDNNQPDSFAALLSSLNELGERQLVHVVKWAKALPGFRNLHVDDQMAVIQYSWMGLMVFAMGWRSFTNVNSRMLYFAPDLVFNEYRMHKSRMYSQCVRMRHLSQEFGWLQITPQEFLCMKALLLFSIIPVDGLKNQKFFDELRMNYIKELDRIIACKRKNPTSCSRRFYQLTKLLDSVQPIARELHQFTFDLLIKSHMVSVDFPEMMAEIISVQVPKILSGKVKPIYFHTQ
Outline: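 MDA-kb2, MMTV-luc (AR/GR elements); 3,000 cells/well; cpd + 0.5 nM R1881 final; 16 hr 37C, 0% CO2; ONE-Glo 30 min RT; luminescence.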

[19] = qHTS assay to identify small molecule antagonists of the sonic hedgehog signaling (Shh) pathway (AID 1259369; calls by dose curve; also: nearly all actives have a fitted effect of over 45% in size; also: potency is read from the fitted curve at half-maximal effect)
Outline: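 Luminescence readout: firefly Luc under Gli1 response element in 3T3Gli1-Luc cells (NIH/3T3 clone). Antagonist mode, stimulation by conditioned medium; compound exposure 24hr at 37 C, 5% CO2.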

[20] = A CellTox Green Cytotoxicity Assay to monitor cytotoxicity in HepG2 cells - 32 hour (AID 1224883); also: nearly all actives have a fitted effect of over 50% in size; also: potency is read from the fitted curve at half-maximal effect
Outline: as §1

Measured: Potency

Nc1c(Cl)cc(Cl)cc1[N+](=O)[O-]
not listed: [16] | [17] | [18] | [19] | [20]
inactive: all other assays above

Oc1ccc2c(c1)Cc1ccccc1-2
active: [4] 19.5 µM | [5] 21.9 µM
not listed: [2] | [16] | [17] | [18] | [19] | [20]
inactive: all other assays above

COc1cc(C(C)=O)ccc1OCCCN1CCC(c2noc3cc(F)ccc23)CC1
active: [4] 9.52 µM | [5] 9.52 µM | [17] 1 µM
not listed: [12] | [18] | [19] | [20]
inactive: all other assays above

CC1CCCC(=O)C1=O (stereo unspecified)
not listed: [5] | [9] | [16] | [17] | [20]
inactive: all other assays above

CCC(CO)(CO)[N+](=O)[O-]
not listed: [8] | [15] | [16] | [17] | [18] | [20]
inactive: all other assays above

CC1=CC[C@@]23C[C@@H]1C(C)(C)[C@@H]2CC[C@H]3C
not listed: [6] | [7] | [10] | [17] | [18] | [20]
inactive: all other assays above

c1ccc(CCCc2ccncc2)cc1
active: [11] 27.3 µM
not listed: [4] | [6] | [9] | [16] | [17] | [18] | [20]
inactive: all other assays above

C[C@@H]1[C@H](O)[C@@H](C)/C=C/C=C\C=C\C=C\C=C\C=C\C=C\[C@H](O[C@@H]2O[C@H](C)[C@@H](O)[C@H](N)[C@@H]2O)C[C@@H]2O[C@](O)(C[C@@H](O)C[C@@H](O)[C@H](O)CC[C@@H](O)C[C@@H](O)CC(=O)O[C@H]1C)C[C@H](O)[C@H]2C(=O)O (stereo in doubt)
not listed: [5] | [9] | [13] | [14] | [18] | [19] | [20]
inactive: all other assays above

CC(=O)OCCC1CCCCC1
not listed: [17] | [18] | [20]
inactive: all other assays above

CO[C@@H]1[C@@H](OC)[C@H](C)[C@@](O)(CC(=O)O)O[C@H]1[C@H](C)[C@H]1O[C@@]2(CC[C@@](C)([C@H]3CC[C@@](C)([C@@H]4O[C@@H]([C@H]5O[C@](C)(O)[C@H](C)C[C@@H]5C)C[C@@H]4OC4C[C@H](OC)[C@@H](OC)[C@H](C)O4)O3)O2)C[C@H](O)[C@H]1C (stereo partly specified)
active: [20] 9.52 µM | [4] 3.38 µM | [5] 8.49 µM | [8] 3.35 µM | [9] 1.68 µM | [10] 11.9 µM | [13] 4.22 µM | [14] 3.76 µM | [19] 0.211 µM
inactive: [2] | [6] | [7] | [17] | [12] | [15]

O=C(Oc1ccccc1)c1ccc2ccccc2c1O
active: [11] 9.69 µM
not listed: [4] | [5] | [8] | [9] | [17] | [20]
inactive: all other assays above

CN1CCCN(C(c2ccccc2)c2ccc(Cl)cc2)CC1 (stereo unspecified)
inactive: [1] | [2] | [5] | [6] | [16] | [10] | [11] | [12] | [15]
active: [20] 21.3 µM | [13] 15 µM | [14] 13.3 µM | [19] 5.96 µM

O=[N+]([O-])C1(Br)COCOC1
inactive: [1] | [7] | [8] | [10] | [11] | [12] | [15]
active: [20] 49 µM | [3] 49 µM | [4] 38.9 µM | [5] 49 µM | [13] 43.3 µM | [19] 43.3 µM

CC(C)COC(=O)c1ccc(O)cc1
not listed: [4] | [5] | [6] | [10] | [11] | [17] | [18] | [20]
inactive: all other assays above

COc1ccc(-n2nc(C(F)F)cc2-c2ccc(S(C)=O)cc2)cc1 (stereo unspecified)
active: [19] 1.09 µM
not listed: [5] | [17] | [18] | [20]
inactive: all other assays above

CCCCCCCCCCCCCOS(=O)(=O)O
not listed: [5] | [8] | [10] | [17] | [20]
inactive: all other assays above

CN(C)CC/C=C1\c2ccccc2Sc2ccc(Cl)cc21
inactive: [1] | [8] | [10] | [11] | [15]
active: [20] 21.3 µM | [3] 23.9 µM | [4] 23.9 µM | [18] 29.8 µM | [13] 26.6 µM

CC(C)(C)C1(CCc2ccc(Cl)cc2)CO1 (stereo unspecified)
not listed: [9] | [17] | [18] | [20]
inactive: all other assays above

c1ccc(CNc2ncnc3c2ncn3C2CCCCO2)cc1 (stereo unspecified)
not listed: [4] | [5] | [6] | [11] | [15] | [16] | [17] | [18]
inactive: all other assays above

CC(CN(CCN(CC(C)OCCO)CC(C)OCCO)CC(C)OCCO)OCCO (stereo unspecified)
active: [4] 23.7 µM
not listed: [5] | [9] | [10] | [17] | [18] | [20]
inactive: all other assays above

O=C(O)CO
not listed: [15] | [16] | [17] | [18] | [20]
inactive: all other assays above

Nc1cccc2c(N)cccc12
active: [8] 27.3 µM | [10] 20.5 µM | [19] 5.45 µM
not listed: [3] | [4] | [13] | [14] | [20]
inactive: all other assays above

CCCc1nc2c(C)cc(-c3nc4ccccc4n3C)cc2n1Cc1ccc(-c2ccccc2C(=O)O)cc1
not listed: [4] | [5] | [7] | [13] | [14] | [18]
inactive: all other assays above

Cc1ccc2nc(N)[nH]c(=O)c2c1Sc1ccncc1
not listed: [3] | [10] | [18] | [19]
inactive: all other assays above
